{"source": "the supplement of paper PMC10477191", "note": "± gives the standard deviation of the averaged measurements."}
{"test_system": "Drosophila ezoana antennal basiconic sensillum ab10", "assay": "odor-evoked OSN spike response (post minus pre-stimulus); higher = stronger neuronal excitation", "conditions": "odor dilution: 10^-4", "description": "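Single sensillum recordings from antennal basiconic sensilla of D. ezoana. A 500 ms pulse of odorant (10^-4 in mineral oil or DMSO) was delivered; the response is the change in action potential frequency between the 1 s pre- and post-stimulus windows (spikes/s).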", "units": {"odor-evoked OSN spike response": "spikes/s"}}
{"smiles": "CC(C)=O", "note": "[acetone]", "odor-evoked OSN spike response": "76.3 ± 21"}
